In the library only some 4% were active in any assay of this set; here they are far more common.
Peg3 prom inh: reduces Peg3 promoter-driven luciferase expression in HeLa; HeLa PEG-Prom luciferase reporter, luminescence, overnight; AID 588405; 360,000 tested, 1.7% active; inhibition, % at 20 µM;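 active means inhibition of at least 50% at 20 µM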
TWEAK-Fn14 inh: TWEAK-Fn14 signaling inhibition. inhibition, % at 10 µM. 360,000 tested, 2% active. TWEAK-stimulated Fn14 reporter cells, luciferase luminescence, 8 h; in the data active means inhibition above about 50%
KKLEB tox: counter-screen for CF NF-kB inhibitors: cytotoxicity | KKLEB CF airway cells viability, ATPlite luminescence, overnight; hits give low values; cells stimulated with P. aeruginosa culture filtrate | AID 602141 | activity change (cytotoxicity), % at 5 µM | 360,000 tested, 0.36% active;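 active means corrected activity change at or below -50% at 5 µM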
TROY NFkB inh: inhibitors of TROY-dependent NF-kB signaling; Q293 LMP1-TROYcd NF-kB luciferase reporter, 4 h; inhibition, % at 10 µM; 360,000 tested, 0.98% active; AID 1347056;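 active means compounds whose plate-normalised and pattern-corrected inhibition of the luciferase reporter signal at the single screening dose is 50% or more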
HIF-2a block: blocks HIF-2a reporter activity. inhibition, % at 18.8 µM. 786-0 RCC cells HIF-2a reporter, luciferase luminescence, overnight. 360,000 tested, 0.72% active;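 active means inhibition of the luminescence signal of 40% or more relative to plate controls, in a single-dose primary screen at 18.75 µM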
CF NFkB inh: inhibitors of cystic fibrosis induced NF-kB; KKLEB NF-kB-GFP reporter, PAF-induced, GFP fluorescence overnight; inhibition, % at 5 µM; 360,000 tested, 0.86% active; AID 588850;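 active means at least 50% inhibition at 5 µM, scaled per plate between neutral and stimulator controls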;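 further: PAF is a Pseudomonas aeruginosa culture filtrate used as stimulus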
Hits are given with their value; i = inactive; nt = no result given; ! = not active in a repeat.

SMILES	Peg3 prom inh	TWEAK-Fn14 inh	KKLEB tox	TROY NFkB inh	HIF-2a block	CF NFkB inh
COc1cccc(N2C(C(C)=O)=NN(c3ccccc3)C2c2ccc(N3CCOCC3)cc2)c1 (configuration not stated)	i	55	i	i	i	i
CC(C)C[C@H]1CN(CCCC[C@H]2CNC(=O)C(=O)N2CCC2CCCCC2)C(=O)C(=O)N1CCC1CCCCC1	nt	i	nt	i	i	nt
COc1ccc(-c2ccc3oc(-c4ccsc4)cc(=O)c3c2)cn1	i	i	i	63	i	i
COc1ccc(COC(=O)C2CCN(S(=O)(=O)c3ccc(OC)c(OC)c3)CC2)cc1	i	i	i	i	i	i
COc1ccc2[nH]c3c(C)c4ccncc4c(C)c3c2c1	107	54	i	i	i	78
CC(C)(C)c1ccc(CC(=O)N2CCC2(C)C(=O)NS(=O)(=O)c2ccc(Cl)cc2)cc1 (configuration not stated)	i	i	i	i	i	i
Cc1nc(N2CCN(c3ccccn3)CC2)c2c(C)c(C(=O)Nc3c(F)cc(F)cc3Br)sc2n1	i	65	i	i	i	i
Cn1nc(C2CC2)cc1NC(=O)C1(C)CCN1C(=O)CC(c1ccccc1)c1ccccc1 (configuration not stated)	i	i	i	i	i	i
CC1(c2ccc3c(c2)OCCCO3)NC(=O)N(CC(=O)NCCc2ccccc2)C1=O (configuration not stated)	i	i	i	i	i	i
Cc1cc(C(=O)CN2C(=O)C3CC=CCC3C2=O)c(C)n1-c1ccccc1 (configuration not stated)	i	56	i	i	i	i
O=C(Nc1nc(-c2ccc3c(c2)OCCO3)cs1)c1ccco1	i	i	i	i	i	i
O=C(CCl)Nc1cc(-c2ccccc2)nn1-c1ccccc1	i	i	-54	i	i	i
Cc1cc(Cl)c(S(=O)(=O)N2CCCCCC2)cc1OCC(=O)NC1CCCCC1	i	i	i	i	i	i
CC(=O)Nc1ccc(NC(=O)C2CCC(N3C(=O)C4C5C=CC(C6CC56)C4C3=O)CC2)cc1 (configuration not stated)	i	i	i	i	i	i
Cc1ccc(C(=O)N(C)CC(=O)Nc2cccc(F)c2)cc1S(=O)(=O)N1CCCCC1	i	i	i	i	i	i
O=C(NC(c1ccc(Cl)cc1)c1ccsc1)C1CCN(CCOc2ccc(Cl)cc2)CC1 (configuration not stated)	i	i	i	i	i	i
CCOC(=O)c1cnc(-n2nc(C)cc2C)nc1NC	i	i	i	i	i	i
CCCc1ccc(C2C3=C(CC(C)(C)CC3=O)NC3=C2C(=O)c2ccccc23)cc1 (configuration not stated)	56	55	i	i	i	i
CCc1nnc(NC(=O)c2ccc(S(=O)(=O)N3CCCC(C)C3)cc2)s1 (configuration not stated)	i	i	i	i	i	i
NC(COCc1ccccc1)c1csc(Nc2cc(NCCCO)ncn2)n1 (configuration not stated)	i	i	i	i	i	i
Cc1ccc2nc(-c3ccc(NC(=O)COC(=O)c4ccco4)cc3)sc2c1	i	52.4	i	i	i	i
CN1CCc2c(sc3nc(SCC(N)=O)n(-c4ccc(Cl)cc4)c(=O)c23)C1	i	i	i	i	i	i
CC(=O)c1ccc(Nc2nc(C(N)Cc3ccc(C(F)(F)F)cc3)cs2)cc1 (configuration not stated)	i	i	i	i	i	i
Cc1ccc(C(=O)Oc2cc(C)n(C)c(=O)c2)cc1	i	54	i	i	i	i
CCCCN(C(=O)C1=CC=CN2CCS(=O)(=O)N=C12)c1ccccc1	i	i	i	i	i	i
SMILES	Peg3 prom inh	TWEAK-Fn14 inh	KKLEB tox	TROY NFkB inh	HIF-2a block	CF NFkB inh
Cc1ccc(NC(=O)CN2C(=O)N/C(=C/c3ccc(C)o3)C2=O)cc1	i	i	i	i	i	i
CCOc1ccccc1/C=C(/NC(=O)c1ccccc1)C(=O)N(CC)CC	i	58.0	i	50.1	i	i
CC(C)Oc1ccc(C(=O)Nc2nc3ccccc3[nH]2)cc1	i	98	-50	82	55	i
COc1ccc(NC(=O)c2ccccc2F)cc1Cl	i	i	i	i	i	i
CCOc1cc(/C=C/C(=O)c2ccc(C)cc2)ccc1OCC(=O)N(C)C	i	59	-54	i	i	i
Cc1ccc(-c2nn3c(C)nnc3s2)cc1NC(=O)c1ccc(-c2ccc(Cl)cc2Cl)o1	103	i	i	i	i	i
O=C(C1CCCN(Cc2ccccc2[N+](=O)[O-])C1)N1CCCCC1 (configuration not stated)	i	i	i	i	i	i
COc1ccc(-c2noc(-c3ccc4c(c3)OCO4)n2)cc1	i	i	i	i	i	i
O=C1C(Cl)=C(NCCCN2CCOCC2)C(=O)c2ccccc21	i	i	i	i	49	i
O=C(CSc1nc2ccccc2o1)Nc1ccc(N2CCOCC2)c(Cl)c1	i	i	i	52	i	i
N=c1n(CCO)c2ccccc2n1CCOc1ccc(Cl)cc1Cl	103	i	i	i	i	i
CCOC(=O)c1c(NC(=S)NCCc2ccccc2)sc2c1CC(C(C)C)OC2 (configuration not stated)	i	i	i	i	i	60
CN1CCN(CC(=O)Nc2nc(-c3ccccc3)cs2)CC1	i	i	i	i	i	i
CN1CCN(c2ccc(NC(=O)COc3cccc4ccccc34)cc2)CC1	i	i	i	i	i	i
CC(NC(=O)OC(C)(C)C)C(=O)Oc1cc2oc(=O)cc(-c3ccccc3)c2cc1Cl (configuration not stated)	i	71	i	i	i	82
N#CCSc1ccccc1NC(=O)COC(=O)CCNC(=O)c1ccc([N+](=O)[O-])cc1	i	i	i	i	i	i
COc1ccc(N2CCN(C(=O)c3[nH]c4ccc(OC)cc4c3C)CC2)cc1	i	i	i	i	i	i
O=C(CSCc1ccccn1)Nc1ccccc1	i	i	i	i	i	i
Cn1ccc2c(-c3cccc4ccccc34)cc3c(c21)C1CCC3C1 (configuration not stated)	i	81.6	i	77.1	i	i
COc1ccc2cc(C)c3nnc(SCC(=O)Nc4nc(-c5ccccc5)cs4)n3c2c1	i	i	-52	i	i	i
COc1cc(Nc2ccccn2)cc(C(=O)Nc2cccc(C(F)(F)F)c2)c1	81!	50!	i	i	i	i
O=C(NC(=S)N1CCCc2ccccc21)c1ccco1	i	52	i	53	i	i
Cc1cccc2c1-c1sc(C(=O)NCCCN3CCC(C)CC3)cc1CO2	75	i	i	i	i	i
